Peg3 promoter – reduces Peg3 promoter-driven luciferase expression in HeLa. HeLa PEG-Prom luciferase reporter, luminescence, overnight. inhibition, % at 20 µM. 1.7% of 360,000 active. AID 588405;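 active means inhibition of at least 50% at 20 µM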
Shn3 3UTR inh – Schnurri-3 reporter inhibition in Clone20 osteoblasts; Clone20 osteoblast Shn3 3'UTR firefly luciferase, 24 h; inhibition, % at 12.5 µM; 0.52% of 360,000 active; AID 588674;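 active means mean inhibition of at least 75% with every replicate also reaching 75%; inconclusive means mean inhibition at least 75% but some replicate below; inactive means mean inhibition below 75%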;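 further: 0% = median of neutral control wells and 100% = pilot-screen positive control compound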
HIF-2a inh – HIF-2a inhibition; 786-0 RCC cells HIF-2a reporter, luciferase luminescence, overnight; 0.72% of 360,000 active; inhibition, % at 18.8 µM;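 active means inhibition of the luminescence signal of 40% or more relative to plate controls, in a single-dose primary screen at 18.75 µM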
MITF TRPM1 inh – MITF TRPM1 promoter inhibition in SK-MEL-5 cells; SK-MEL-5 TRPM1 promoter luciferase, 24 h; inhibition, % at 12.5 µM; 0.83% of 330,000 active;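 active means mean inhibition across replicates of 60% or more, whatever share of single replicates reaches that level; inconclusive means some that reach 60%, reason not given; inactive means mean inhibition across replicates below 60%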
KKLEB tox – CF airway cell cytotoxicity counter-screen | KKLEB CF airway cells viability, ATPlite luminescence, overnight; active compounds read low; cells stimulated with P. aeruginosa culture filtrate | activity change (cytotoxicity), % at 5 µM | 0.36% of 360,000 active;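 active means corrected activity change at or below -50% at 5 µM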
CF NFkB inh – inhibitors of cystic fibrosis induced NF-kB; KKLEB NF-kB-GFP reporter, PAF-induced, GFP fluorescence overnight; inhibition, % at 5 µM; 0.86% of 360,000 active; AID 588850;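 active means at least 50% inhibition at 5 µM, scaled per plate between neutral and stimulator controls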;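 further: PAF is a Pseudomonas aeruginosa culture filtrate used as stimulus; plate controls were PAF-stimulated DMSO wells for no effect and unstimulated DMSO wells for full effect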
* hit, by the source's call. Rows were chosen to be rich in hits. Some 2.7% of all compounds tested hit in one or more screens of this group.

For COc1cc2nc(CN(C)Cc3ccc(Cl)cc3)[nH]c(=O)c2cc1OC the results were Peg3 promoter 16, Shn3 3UTR inh -4, HIF-2a inh 28, MITF TRPM1 inh 10, KKLEB tox -2 and CF NFkB inh 11.
`CCCCSc1nc(SCC(=O)NCc2ccco2)c2c3c(sc2n1)COC(C)(CC)C3` (stereo unspecified) gave Peg3 promoter 77*, Shn3 3UTR inh 33, HIF-2a inh 13, MITF TRPM1 inh 2, KKLEB tox -13 and CF NFkB inh -16.
For CCCS(=O)(=O)NC(=O)C1(C)CCCN(C(=O)C2(c3ccc(Cl)cc3)CCCC2)C1 (stereo unspecified) the results were Peg3 promoter 4, Shn3 3UTR inh 4, HIF-2a inh -2, KKLEB tox 16 and CF NFkB inh -60.
For CC(C)C(Cl)=NOC(=O)Nc1ccc(F)cc1 the results were Peg3 promoter 55*, Shn3 3UTR inh 99*, HIF-2a inh 18, MITF TRPM1 inh 8, KKLEB tox 6 and CF NFkB inh 32.
Cc1ccc(NC(=O)c2cc(-c3ccccc3)n[nH]2)cc1 was read as Peg3 promoter -122, Shn3 3UTR inh -12, HIF-2a inh -230, MITF TRPM1 inh -71, KKLEB tox 2 and CF NFkB inh 14.
CC(=O)Oc1c(C)cc(Cl)cc1C(=O)Nc1ccc([N+](=O)[O-])cc1Cl was read as Peg3 promoter -13, Shn3 3UTR inh 78, HIF-2a inh -157, MITF TRPM1 inh 53, KKLEB tox -78* and CF NFkB inh 63*.
For COc1cccc(NC(=O)C2CCCN2C(=O)Nc2cccc(F)c2)c1 (stereo unspecified) the results were Peg3 promoter 67*, Shn3 3UTR inh 8, HIF-2a inh 12, MITF TRPM1 inh 11, KKLEB tox -5 and CF NFkB inh 20.
CCOC(=O)[C@]12CCC=C1N(Cc1ccc3c(c1)OCO3)C(=O)[C@H](CC(=O)NCCC(C)C)C2 was read as HIF-2a inh 0.
Screening COc1ccc(CC(N)c2csc(NC(=O)C(c3ccccc3)c3ccccc3)n2)cc1 (stereo unspecified) returned Peg3 promoter 98*, Shn3 3UTR inh 60, HIF-2a inh -8, KKLEB tox -4 and CF NFkB inh 2.
For CC1(C(=O)NCc2ccccc2Br)CCN1Cc1csc2ccccc12 (stereo unspecified) the results were Peg3 promoter 4, Shn3 3UTR inh -4, HIF-2a inh 12, KKLEB tox -11 and CF NFkB inh 15.
Screening CCOC(=O)c1ccc(NC(=O)c2ccccc2)cc1 returned Peg3 promoter -288, Shn3 3UTR inh -116, HIF-2a inh -297, MITF TRPM1 inh -107, KKLEB tox 4 and CF NFkB inh -4.
`COc1cccc(CN2CCC(C)(Oc3cccc(Cl)c3)C2)c1OC` (stereo unspecified) gave Peg3 promoter -11, Shn3 3UTR inh 25, HIF-2a inh -1, KKLEB tox -2 and CF NFkB inh -3.
CN(C)CCN1C(=O)c2cccc3cc([N+](=O)[O-])cc(c23)C1=O was read as Peg3 promoter 97*, Shn3 3UTR inh 97*, HIF-2a inh 46*, MITF TRPM1 inh 84*, KKLEB tox -14 and CF NFkB inh -146.
Screening COc1ccc(CNCCC(c2ccc(OC)cc2)c2ccccc2OC)cc1 (stereo unspecified) returned Peg3 promoter 19, Shn3 3UTR inh 9, HIF-2a inh 18, MITF TRPM1 inh 20, KKLEB tox 2 and CF NFkB inh 1.
`Cc1cc(NC2=CC(=O)C(=O)c3ccccc32)no1` gave Peg3 promoter -10, Shn3 3UTR inh -5, HIF-2a inh -119, MITF TRPM1 inh 84*, KKLEB tox -42 and CF NFkB inh 86*.
For NC(=O)CC(NC(=O)c1ccc(Br)cc1)c1ccc(N2CCC(Cc3ccccc3)CC2)c([N+](=O)[O-])c1 (stereo unspecified) the results were Peg3 promoter -5, Shn3 3UTR inh 62, HIF-2a inh 9, MITF TRPM1 inh 4, KKLEB tox -2 and CF NFkB inh -21.
For C=CCNc1nc(N)c([N+](=O)[O-])c(Nc2ccccc2OC)n1 the results were Peg3 promoter 34, Shn3 3UTR inh 3, HIF-2a inh 22, MITF TRPM1 inh -2, KKLEB tox -7 and CF NFkB inh 41.
For COc1ccc(OC(F)(F)F)cc1CC1(C)C(=O)Nc2ccc(S(=O)(=O)NC3CCCCC3)cc21 (stereo unspecified) the results were Peg3 promoter 16, Shn3 3UTR inh 21, HIF-2a inh 10, KKLEB tox -5 and CF NFkB inh 11.
For CCOC(=O)CNC(=O)N1C[C@H]2CON(C)[C@H]2C[C@H]1c1ccccc1Br the results were Peg3 promoter -3, Shn3 3UTR inh -21, HIF-2a inh 16, KKLEB tox 3 and CF NFkB inh 12.
Screening CC1=C(C(=O)N(C)C)CC(CC(=O)NCc2cccc3ccccc23)C(=O)N1Cc1ccc(F)cc1 (stereo unspecified) returned Peg3 promoter -1, Shn3 3UTR inh 9, HIF-2a inh 2, KKLEB tox -16 and CF NFkB inh 2.
Screening Oc1ccc(C[C@H]2CNC(=S)N2CC2CCCN2C[C@H](Cc2ccccc2)N2C[C@H](Cc3ccc(O)cc3)N(CCc3ccccc3)C2=S)cc1 (stereo partly specified) returned Peg3 promoter 68*, Shn3 3UTR inh 29, HIF-2a inh -47, MITF TRPM1 inh 24, KKLEB tox -2 and CF NFkB inh 41.
Screening OCC[C@@H]1C[C@H](O)[C@@H](O)[C@@]2(OCc3cc(C(F)(F)F)ccc32)O1 returned Peg3 promoter -5, Shn3 3UTR inh -17, HIF-2a inh 16, KKLEB tox -5 and CF NFkB inh 0.
CCCCN(C)C(=O)c1ccc(Nc2nc(C(N)COCc3ccccc3)cs2)nc1 (stereo unspecified) was read as Peg3 promoter 3, Shn3 3UTR inh 28, HIF-2a inh 9, KKLEB tox 3 and CF NFkB inh -32.
`COc1cc(/C=N/NC(=O)c2cccc([N+](=O)[O-])c2)ccc1OCc1ccccc1` gave Peg3 promoter -55, Shn3 3UTR inh -32, HIF-2a inh 11, MITF TRPM1 inh -108, KKLEB tox -20 and CF NFkB inh 8.
`CN(Cc1cn(Cc2cccc(C(F)(F)F)c2)nn1)C1CN(Cc2cn(Cc3cccc(C(F)(F)F)c3)nn2)S(=O)(=O)C1` (stereo unspecified) gave HIF-2a inh 7.
Cc1oc(-c2ccc(Cl)cc2)nc1CN1CCC(C(=O)N2CCc3ccccc3C2)CC1 was read as Peg3 promoter 79*, Shn3 3UTR inh 46, HIF-2a inh -32, MITF TRPM1 inh 22, KKLEB tox -3 and CF NFkB inh 28.
COc1ccc(-c2csc(NC(=O)CSc3nc4ccccc4c(=O)[nH]3)n2)cc1 was read as Peg3 promoter -11, Shn3 3UTR inh -2, HIF-2a inh -38, MITF TRPM1 inh 1, KKLEB tox -33 and CF NFkB inh 71*.
`Cc1ccc(-c2csc(NC(=O)CSc3nc4ccccc4c(=O)n3CCCN(C)C)n2)cc1` gave Peg3 promoter 70*, Shn3 3UTR inh -1, HIF-2a inh -40, MITF TRPM1 inh 40, KKLEB tox -19 and CF NFkB inh 0.
Nc1ccc(Oc2cccc(Oc3ccc(N)cc3)c2)cc1 was read as Peg3 promoter 30, Shn3 3UTR inh 45, HIF-2a inh 90*, MITF TRPM1 inh 81*, KKLEB tox 9 and CF NFkB inh -12.
CC1CC(C)C[N+](=C2C=C(N3CCCC3)CC(C)(C)C2)C1 (stereo unspecified) was read as Peg3 promoter 34, Shn3 3UTR inh 89*, HIF-2a inh 4, MITF TRPM1 inh 70*, KKLEB tox -1 and CF NFkB inh 24.

Compound activity deposited in PubChem BioAssay by several laboratories.
